# Bioassay records: PubChem BioAssay, National Center for Advancing Translational Sciences (NCATS)
# SW480 rereplic: inducers of DNA re-replication in SW480 colon cancer cells; SW480 DNA re-replication, Hoechst DNA content imaging, 48 h; 340,000 compounds, 1.8% hits; AID 624297; Potency, µM (titrated, usually from 46.1 µM), actives largely listed as activators; note: nearly all actives have a fitted effect of over 55% in size
#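 DNA re-replication was detected as more nuclei of elevated Hoechst intensity after 48 hr exposure to compound (23 nL pinned per well of 250 cells).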
# MCF10A rerep: inducers of DNA re-replication in MCF 10A breast cells. Potency, µM (doses to about 46.1 µM), hits mostly activators. AID 624296. 350,000 compounds, 2.9% hits. MCF 10A DNA re-replication, Hoechst nuclear intensity, 48 h; note: nearly all actives have a fitted effect of over 50% in size
# KB-3-1 cytotox: kills parental KB-3-1 adenocarcinoma cells. KB-3-1 viability, CellTiter-Glo ATP luminescence, 72 h. Potency, µM (highest dose often 46.1 µM), actives largely listed as cytotoxic. 400,000 compounds, 1.4% hits; note: nearly all actives have a fitted effect of over 60% in size
#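 Viability of parental KB-3-1 cells, measured by CellTiter-Glo luminescence, followed a 72 h incubation at 37 °C with pinned compounds in phenol-red-free DMEM containing 10% FBS.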
# KCNH2 3.1 block: KCNH2 3.1 (human) potassium channel inhibition; activity change, % (tested at about 1.8 µM); 340,000 compounds, 0.95% hits; U2OS KCNH2 3.1, thallium flux FluxOr; active compounds read low; AID 720553;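 active = maximum activity change below -70%; inconclusive = maximum activity change from -70% to -50%; inactive = maximum activity change above -50%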;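 note: thallium influx rate constant from kinetic fluorescence after stimulation buffer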
#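 Thallium flux read-out: FluxOr dye with Red40 quencher in HBSS/HEPES, 45 min at RT. Rate constants from kinetic reads were normalized to positive and negative DMSO controls. Cells: U2OS virally expressing the 3.1 isoform.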
# hERG WT inh: inhibitors of human wildtype KCNH2 potassium channel; U2OS, BacMam KCNH2, thallium flux FluxOr; active compounds read low; activity change, % at 1.84 µM; 340,000 compounds, 0.37% hits; AID 720551;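 active = maximum activity change below -70%; inconclusive = maximum activity change between -70% and -50%; inactive = maximum activity change above -50%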
#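 U2OS cells were transduced with wild-type KCNH2 virus (2.03 x 10^8 / mL) for 4 h at room temperature, then cultured overnight at 37 C. Thallium flux was read with FluxOr dye. Rate constants were normalized to DMSO controls.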
# KB-V1 MDR tox: kills drug-selected multidrug resistant KB-V1 cells; KB-V1 MDR cells viability, CellTiter-Glo, 72 h; Potency, µM (titrated, usually from 46.1 µM), actives largely listed as cytotoxic; 400,000 compounds, 3.4% hits; note: nearly all actives have a fitted effect of over 60% in size
#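 In this primary screen, KB-V1 cells overexpressing P-gp are incubated with library compounds (lowest to highest concentration) for 72 h at 37 degrees C before a luminescent ATP viability read.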
# Numbers stand for hits; - = inactive; ? = inconclusive; . = no result given; [ ] = another dose, or the depositor's remark. Shown are actives, neighbours in structure and some others; about 7.6% of the full set was active somewhere. Unless noted, calls come from the whole dose curve; as a rule, active = well fitted curve in the direction sought with a large enough effect; inconclusive = small, poorly fitted or top-dose-only effect, or another doubt; inactive = no such curve, though single readings can be large; an effect the other way counts as inactive or inconclusive.
SMILES,SW480 rereplic,MCF10A rerep,KB-3-1 cytotox,KCNH2 3.1 block,hERG WT inh,KB-V1 MDR tox
CCN(C(=O)COC(=O)C1CCN(S(=O)(=O)c2cccs2)CC1)c1ccccc1,-,-,-,-,-,-
COc1cccc(NC(=O)Cn2cc(C#N)c3ccccc32)c1,-,-,-,-,-,-
Cc1oc(-c2cccs2)nc1CNC[C@H]1O[C@@H](n2cnc(C(N)=O)n2)[C@H](O)[C@@H]1O,-,-,-,-,-,-
O=C(CCl)Nc1ccccc1C(=O)c1ccccc1,15µM,7.3µM,-,-,-,-
O=C(Nc1ccc2c(c1)OCCO2)c1cccc2nc3ccccc3nc12,-,?,?,-,-,6.5µM
O=C(CCc1cn(Cc2ccc(F)cc2)c2ccccc12)N1CCOCC1,-,-,-,-,-,?
O=C(Nc1ccc(C(F)(F)F)cc1)C1CCCN(S(=O)(=O)c2cccc3cccnc23)C1 (configuration not stated),.,.,-,.,.,-
CCCCCN(C(=O)CCC(=O)OCCOc1cccc(Cl)c1)c1c(N)n(CCCC)c(=O)[nH]c1=O,-,-,-,-,-,-
CC(C)(C)OC(=O)N1CCCC(C(=O)Nc2cccc(C(=O)N3CCCC3)c2)C1 (configuration not stated),-,-,-,-,-,?
COC(=O)c1ccc(NC(=O)c2cccc(N3C(=O)C4C5C=CC(C6CC56)C4C3=O)c2)cc1 (configuration not stated),-,16µM,?,.,-,?
CSc1c2c([nH]c(=O)c1C#N)-c1ccccc1CC2,.,.,-,.,.,-
CC(C)(C)OC(=O)NCCCCCNC(=O)c1nc[nH]c1C(=O)N1CCN(C(=O)OC(C)(C)C)CC1,-,-,-,-,-,-
CC1CCCCN1CCCNC(=O)c1ccc2c(c1)sc1nc(-c3ccc(F)cc3)cn12 (configuration not stated),.,.,-,.,.,21µM
CN(C)c1ccc(/C=N/N2C(=S)SC(C)(C)C2N(O)C(=O)Nc2ccc([N+](=O)[O-])cc2)cc1 (configuration not stated),?,?,-,-,-,-
CC1CCC(C(C)C)C(OC(=O)COC(=O)c2ccc(N)cc2)C1 (configuration not stated),-,23µM,-,-,-,-
COC(=O)[C@]1(C)N[C@H](CN(C)C(=O)Nc2ccc(OC)cc2)[C@@H]2C(=O)N(C)C(=O)[C@@H]21,-,-,-,-,-,-
Cc1nc(N)[nH]c(=O)c1CCCNc1ccc([N+](=O)[O-])cc1,-,-,-,-119.2,-,-
COc1cccc(CNC23CC4CC(CC(C4)C2)C3)c1OCc1ccccc1,?,-,?,-,-,20.6µM
COC(=O)C1=CN(c2cccc(OCc3ccccc3)c2)C(N)=C(C#N)C1c1ccc(-c2ccccc2)cc1 (configuration not stated),.,.,-,.,.,-
CCC(c1nnnn1-c1ccc2c(c1)OCCO2)N1CCN(c2ccc(F)cc2)CC1 (configuration not stated),.,.,?,.,.,10µM
CCOC(=O)C1CCN(C(=O)c2c(-c3ccccc3)noc2C)CC1,-,-,-,-75,-,?
COC(=O)c1sc(NC(=O)c2ccc([N+](=O)[O-])o2)c(C#N)c1C,3.3µM,2.9µM,?,-,-,-
CCCCn1c(N)c(N(CCOC)C(=O)COC(=O)CCOc2ccccc2)c(=O)[nH]c1=O,-,-,-,-,-,?
Cc1cccc(C(O)c2ncc(-c3ccccc3F)[nH]2)c1C (configuration not stated),.,.,-,.,.,?
CCCCCN1C=CC=C/C1=C\C=C(C#N)C#N,-,-,-,-,-,?
SMILES,SW480 rereplic,MCF10A rerep,KB-3-1 cytotox,KCNH2 3.1 block,hERG WT inh,KB-V1 MDR tox
Cc1ccc(CNC(=O)C(CC(C)C)OC(=O)c2ccco2)cc1 (configuration not stated),-,-,-,-,-,-
COc1ccccc1NC(=O)c1cn(-c2ccccc2)nc1-c1ccccc1,.,.,-,.,.,-
O=C(N/N=C/c1ccc(O)cc1O)/C(=C/c1ccccc1)CCO,?,18µM,-,-,-,?
COc1ccc(C2CC(c3ccc(F)cc3)=NN2c2ccccc2)cc1OC (configuration not stated),?,16.4µM,?,-,-,?
Cc1c(C#N)c(NC(=O)CCl)n(Cc2ccc(F)cc2)c1C,?,?,?,-,-,-
Nc1ccc(-c2nc3ccccc3s2)cn1,-,-,-,-,-,?
CCOC(=O)NCc1ccc(S(=O)(=O)Nc2ccccc2C)cc1,-,-,-,-,-,23.1µM
Cc1oc(-c2ccc(Cl)cc2)nc1Cn1c(=O)cc(C)c2c(C)nn(-c3ccccc3)c21,.,.,-,.,.,-
O=C(NCC1CCN(Cc2ccc(F)cc2)CC1)c1cc2ccc3cccnc3c2[nH]1,.,.,-,.,.,-
CCCCCCc1cc2cc(-c3nnc(-c4ccccc4O)o3)c(=O)oc2cc1O,2.3µM,0.73µM,?,-,-,13µM
COc1ccc(C2C(C(=O)Nc3ccccc3)=C(C)Nc3nc(-c4ccccc4)nn32)cc1OC (configuration not stated),.,.,-,.,.,-
CCCN(C(=O)C1=COCCO1)c1c(N)n(Cc2ccccc2)c(=O)[nH]c1=O,-,-,-,-,-,?
CCN(CC)c1ccc(-c2n[nH]c(=S)n2-c2ccccc2)cc1,?,?,13µM,-,-,23µM
CCOC(=O)N1CCC(NC(=O)CS(=O)Cc2nc(-c3ccccc3C)oc2C)CC1 (configuration not stated),-,-,-,-,-,?
COc1cc(N)c(Cl)cc1C(=O)N[C@H]1CCN(CCCOc2ccc(F)cc2)C[C@H]1OC,-,-,-,-84,-70,-
Cc1ccc2c(c1)S/C(=C/c1ccc[n+](CCO)c1)N2C,-,-,2.6µM,-,-,-
Cc1ccc(N/C=C2/Sc3ccccc3NC2=O)cc1,-,18µM,-,-,-,?
CCOc1ccccc1NC(=O)CSc1nc2nc(-c3cccs3)cc(C(F)(F)F)c2c(=O)[nH]1,-,16.4µM,-,-,-,-
OC(COc1ccc(Br)cc1)CN1CCC(Cc2ccccc2)CC1 (configuration not stated),?,?,-,-104,-117,-
Cc1ccc(C)c(Cn2c3ccccc3c3cnn(CC(=O)NC4CCCCCC4)c(=O)c32)c1,.,.,-,.,.,-
COc1ccc(OC)c(NC(=O)CSC2=C(C#N)C(c3ccco3)C3=C(CCCC3=O)N2)c1 (configuration not stated),16µM,?,-,-,-,-
CN(C)c1nc(N/N=C/c2ccccc2O)nc(Nc2ccc(F)cc2)n1,5.8µM,10.3µM,?,-,-,?
CCOC(=O)c1c(C)[nH]c(C(=O)COC(=O)C2CC(=O)N(Cc3ccccc3)C2)c1C (configuration not stated),-,-,-,-,-,3.3µM
CC(C)(C)NC(=O)NC(=O)CSc1ccc(S(=O)(=O)N2CCOCC2)cn1,-,-,-,-,-,-
